The whole screen tested about 3,300 compounds, of which about 55 (2%) were called active.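 The calls were made as follows: active = growth inhibition above 90%, meaning viable cell count by imaging cut by more than 90% versus vehicle controls; inactive = growth inhibition below 90%.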 The entries come from a sample that favours actives as a whole.
Experiment: HT29 colon tumor cell growth inhibition, primary screen, imaging, high content imaging, 48 h, CellTiter-Glo (AID 771);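 as to condensed nuclei: condensed means Hoechst nuclear area under control median minus 1.5 SD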
Settings: HCS imaging cell count, at 10 µM, stronger effect = higher value; for condensed nuclei: measured here: percent cells with condensed nuclei
[1] = measured here: ATP CellTiter-Glo viability inhibition

SMILES	growth inhibition	growth inhibition [1]	condensed nuclei
Fc1ccc2[nH]c3c(N4CCN(Cc5ccc6c(c5)OCO6)CC4)ncnc3c2c1	97.9% (active)	92.8%	29%
O=C1CCC(=O)N1CN(Cc1ccco1)CN1C(=O)CCC1=O	-33.3% (inactive)	-19.2%	2.24%
c1ccc(-c2nc(NCC3CCCO3)c3ccccc3n2)nc1 (stereo not drawn)	16.9% (inactive)	30.9%	2.06%
CCOC(=O)c1[nH]c2ccc(OC)cc2c1NC(=O)CCN1CCc2ccccc2C1	24.3% (inactive)	4.08%	9.73%
CCn1cc(C(=O)NCCc2ccccc2)c(=O)c2cc(F)c(N3CCN(C)CC3)cc21	97% (active)	89.7%	14.8%
CCOC(=O)CSC1=C(C#N)C(c2ccc3c(c2)OCO3)CC(=O)N1 (stereo not drawn)	90.1% (active)	66.1%	12.2%
COc1cccc(-c2nc(N3CCN(Cc4ccccc4)CC3)c3ccccc3n2)c1O	-8.14% (inactive)	0.87%	2.41%
CCSC1=C(C#N)C(c2cccs2)C(C(=O)OC)=C(C)N1 (stereo not drawn)	-14.9% (inactive)	-4.48%	2.41%
Clc1ccc2[nH]c3c(NCCCN4CCOCC4)ncnc3c2c1	97.5% (active)	90%	33%
CCOC(=O)Oc1ccc2c(c1)C(C)=CC(C)(C)N2C(=O)OCC	44.5% (inactive)	33.4%	1.63%
CCOC(=O)C1=C(C)NC(SCC(=O)Nc2nc(C)cs2)=C(C#N)C1c1cccs1 (stereo not drawn)	95.4% (active)	77.6%	11.1%
CC(=O)/C=C(\C)NCCNc1c(F)c(F)c(CO)c(F)c1F	23.4% (inactive)	0.5%	1.42%
CCN(CC)CCNc1ncnc2c1[nH]c1ccc(OC)cc12	68.1% (inactive)	44%	4.62%
N#CC1=C(N)NC(SCc2ccc(F)cc2)=C(C#N)C12CCCCC2	95.4% (active)	69.3%	27.3%
CN1CCc2c(C#N)c(N3CCCCC3)nc(NCc3ccccc3)c2C1	94.8% (active)	84.9%	19.2%
CCC1CC2(C)NC(=O)c3c(sc4c3CC(C)(C)OC4)N2C1=O (stereo not drawn)	-1.91% (inactive)	-5.72%	0.79%
Cc1cccc(OCC(=O)N2CCC(N3CCOCC3)CC2)c1	-31.7% (inactive)	-31.1%	0.89%
OCCN1CCN(CCCN2c3ccccc3Sc3ccc(C(F)(F)F)cc32)CC1	99.7% (active)	–	57%
COC(=O)C1CCN(c2nc3ccccc3nc2C(C#N)C(=O)NCCc2ccccc2)CC1 (stereo not drawn)	30% (inactive)	5.48%	3.61%
CN1CCN(c2ncnc3c2[nH]c2ccc(F)cc23)CC1	64.5% (inactive)	10%	2.81%
Fc1ccc2[nH]c3c(N4CCN(c5ccccc5)CC4)ncnc3c2c1	81.6% (inactive)	84.2%	29.2%
OC(CCN1CCCCC1)(c1ccccc1)C1CCCCC1 (stereo not drawn)	6.78% (inactive)	–	4.4%
CNC(=O)Nc1cccc(NC(=O)NC)n1	24.6% (inactive)	6.59%	0.95%
CCN(CC)CCNC(=O)c1ccccc1N	25.6% (inactive)	4.22%	0.38%

SMILES	growth inhibition	growth inhibition [1]	condensed nuclei
CN1CCN(Cc2c(O)c(Cl)cc3c(-c4ccccc4)cc(=O)oc23)CC1	8.72% (inactive)	-6.84%	1.6%
COc1ccc(C(=O)CSC2=C(C#N)C3(CCCCC3)C(C#N)=C(N)N2)cc1	27% (inactive)	4.09%	7.53%
CC1CN(C2CCN(C(=O)c3ccccc3Cl)CC2)CC(C)O1 (stereo not drawn)	-18.6% (inactive)	-39.5%	4.01%
CC1(C)Cc2c(C#N)c(SCC(=O)c3ccccc3)nc(N3CCOCC3)c2CS1	83.5% (inactive)	76.7%	17.6%
CC(COc1ccccc1)NC(C)C(O)c1ccc(O)cc1 (stereo not drawn)	22.6% (inactive)	–	2.89%
COc1cc(-c2nn3c(-c4cccnc4)nnc3s2)cc(OC)c1OC	-10.1% (inactive)	-33.4%	3%
CCN1CCc2c(C#N)c(N3CCCCC3)nc(NCc3ccccc3)c2C1	-17.2% (inactive)	20.2%	3.42%
CCOc1ccc(-c2nn3c(-c4ccc(OC)cc4)nnc3s2)cc1	10.5% (inactive)	4.54%	2.81%
CCN1CCc2c(C#N)c(NCc3ccccc3)nc(NCCO)c2C1	-5.72% (inactive)	1.65%	1.53%
C=CCn1c(N)c(C(=O)OC(C)(C)C)c2nc3ccccc3nc21	56.4% (inactive)	24.8%	2.73%
CN(C)CC(O)COc1ccc(-c2ccc(C#N)cc2)cc1 (stereo not drawn)	71.1% (inactive)	51.9%	5.66%
CCOC(=O)c1[nH]c2cc(OC)c(OC)cc2c1NC(=O)C(C)N1CCN(Cc2ccccc2)CC1 (stereo not drawn)	3.83% (inactive)	-7.15%	3.08%
Cn1cccc1/C=N/n1cnnc1	13.3% (inactive)	0.83%	11%
O=C(CCN1CCc2ccccc2CC1)c1ccc2c(c1)OCCO2	18.3% (inactive)	14.1%	1.32%
CCC1(C)Cc2ccccc2-c2nc(NCCO)n(-c3ccccc3)c(=O)c21 (stereo not drawn)	60.4% (inactive)	4.3%	2.11%
N#Cc1ccc(-c2ccc(OCC(O)Cn3nnc4ccccc43)cc2)cc1 (stereo not drawn)	10.4% (inactive)	-1.94%	1.87%
COc1cccc(C(=O)NCC(=O)n2nc(C)cc2C)c1	-2.19% (inactive)	-15.9%	2.14%
Cc1occc1C(=O)OCC(=O)Nc1ccc(F)cc1	41.9% (inactive)	18.1%	4.91%
COc1ccc2[nH]c3c(N4CCN(Cc5ccc6c(c5)OCO6)CC4)ncnc3c2c1	40.6% (inactive)	20.9%	3.53%
CCOc1c(C)cc2[nH]c(CCC(=O)O)nc2c1C	26.2% (inactive)	7.89%	2.92%
c1ccc2c(c1)[nH]c1c(N3CCN(C4CCCCC4)CC3)ncnc12	58.7% (inactive)	2.53%	3.08%
c1ccc2c(c1)[nH]c1c(N3CCSCC3)ncnc12	57.5% (inactive)	9.84%	0.5%
CN1CCN(CCC(=O)N2c3ccccc3Sc3ccc(Cl)cc32)CC1	55.5% (inactive)	-11.6%	2.4%

From PubChem BioAssay AID771 (SRMLSC, 2007)
